Where “and” joins values, the source holds several entries; their conditions need not be identical. Identical values can stand only once. Compounds without any hit were thinned out: in the full panel of roughly 83,000, 20% have a hit.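 Each cell line was grown in a 96-well plate and treated with one concentration of compound for 48 hours. Values below 10 were considered active.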 Calls of active or inactive are those of the source.
tested on: MDA-MB-468 breast; test: NCI-60 one-dose screen, 48 h (100 = growth as untreated, 0 = no growth, -100 = all killed); details: 10 µM unless noted

Row | SMILES | growth
1 | COc1cnc2c(c1)C(=O)c1c-2n(CCCn2ccnc2)c(=O)c2cc(F)ccc12 | -35.7% (active)
2 | CC(C)(C)OC(=O)CN1CCc2c(sc3ncnc(N/N=C/c4cccc5ccccc45)c23)C1 | 34.3% (inactive)
3 | C=C1C(=O)O[C@H]2[C@H]1CC/C(COC(=O)NCc1ccc(Cn3c(=O)sn(CCCC)c3=O)cc1)=C\CC[C@@]1(C)O[C@@H]21 | 12.2% (inactive)
4 | COc1ccc(-c2cc(-c3cccc(NS(C)(=O)=O)c3)nc(N)c2C#N)cc1 | 0.11% (active)
5 | CC(C)(O)Cn1cc(-c2ccc3nc(OC4CC4)ccc3c2)c2c(N)ncnc21 | 89.1% (inactive) and 50.9% (inactive)
6 | CCCC(=O)N1CCCCC1CC (stereo not given) | 102% (inactive)
7 | Cn1cnc([N+](=O)[O-])c1Sc1ncnc2nc[nH]c12 | -4.47% (active) and 77.7% (inactive)
8 | O=C1C(c2ccccc2)C2C=CC(C2)N1O (stereo not given) | 98.9% (inactive)
9 | Cc1cc2nc3c4cc(C#N)ccc4n(CCN(C)C)c3nc2cc1C | -41.7% (active)
10 | CCN1C(=O)/C(=c2\sc3n(c2=O)NC2C(N=3)N(CC)C(=O)N2CC)c2ccccc21 (stereo not given) | 27% (inactive)
11 | CN1CCN(c2ccc(Nc3ncc(C(N)=O)c(NCCCNC(=O)C4CCC4)n3)cc2)CC1 | 6.58% (active)
12 | Cc1ccc(C2=NN(c3ccc(S(C)(=O)=O)cc3)C(=O)CC2)cc1 | 23.9% (inactive)
13 | CN(c1ccc(Br)cc1)S(=O)(=O)c1ccc(-c2cnc(C3CC3)o2)cc1 | 11.7% (inactive)
14 | NC(=O)c1ccc[n+](Cc2ccc(Cl)cc2Cl)c1 | 101% (inactive)
15 | COC1=CC(=O)c2ccccc2C1=O | 32.7% (inactive)
16 | Brc1ccc(SCN(CSc2ccc(Br)cc2)Cc2ccccc2)cc1 | 98.3% (inactive)
17 | Oc1[nH]c2ccccc2c1/C=c1/cc2c(c(-c3ccc(C(F)(F)F)cc3)n1)=Nc1ccccc1-2 | 21.6% (inactive)
18 | Cc1c(O)cccc1O | 117% (inactive)
19 | CCOC(=S)SCc1ccc(Cl)cc1 | 106% (inactive)
20 | O=C(CCl)Nc1ccccc1SCc1cc(Cl)cc2c1OCOC2 | 51.6% (inactive)

Row | SMILES | growth
21 | CCOc1cccc(/C=N/NC(=O)C(=O)Nc2cccc(C(F)(F)F)c2)c1O | 1.46% (active)
22 | C#CCOc1cc(/C=N/Nc2nc(-c3ccc(OC)cc3)cs2)ccc1O | 43% (inactive)
23 | COc1ccc(C(O)c2cc3c(N)c(C(=O)Nc4cccc(Br)c4C)sc3nc2C)cc1 (stereo not given) | 7.52% (active)
24 | COC1=CC(c2ccc[nH]2)=N/C1=C\c1[nH]c(C)c(C(=O)Oc2ccccc2)c1C | -82.9% (active)
25 | COc1cc(-c2nc(-c3ccccc3)[nH]c2-c2ccnc(NCCCNS(=O)(=O)c3ccc(C)cc3)n2)ccc1F | 79.4% (inactive)
26 | c1ccc2cc(C[n+]3ccn(CCCCCCCn4cc[n+](Cc5ccc6ccccc6c5)c4)c3)ccc2c1 | -2.76% (active)
27 | COc1ccc(-c2csc(NC(=O)CN3CCN(c4cc5c(cc4F)c(=O)c(C(=O)O)cn5C4CC4)CC3)n2)cc1 | -0.675% (active)
28 | O=C(Nc1ccc(OS(=O)(=O)c2ccc(F)cc2)cc1)c1ccc(Cl)cc1 | 98% (inactive)
29 | COc1cc(N=Nc2ccc(N)cc2)c(OC)cc1N=Nc1ccccc1.[Cl][Zn][Cl] | 118% (inactive)
30 | CC(=O)OCC(=O)[C@@]1(O)CC[C@H]2[C@@H]3CC[C@@H]4C[C@H](O)CC[C@]4(C)[C@H]3C(=O)C[C@@]21C | 98.1% (inactive)
31 | COc1nc2c(c(=O)n1C)CN(c1ccccc1)C(=O)CN2C | 4.41% [100 µM] (active)
32 | C#C[C@]1(O)CC[C@H]2[C@@H]3CC[C@H]4CC(F)(F)CC[C@]4(C)[C@H]3CC[C@@]21C | 88.2% (inactive)
33 | Cc1nc(N)sc1-c1ccnc(Nc2ccc(N3CCOCC3)cc2)n1 | 34.1% (inactive)
34 | COC(=O)c1cc2cc(-c3ccc(OC)cc3)cnc2[nH]1 | 17.4% (inactive)
35 | Cc1c(Cl)cccc1NC(=O)CCCl | 108% (inactive)
36 | O=C(Nc1cccc(Cl)c1)c1cc([N+](=O)[O-])ccc1O | 31.3% (inactive)
37 | Cn1c(=O)c2c(c3ccccc31)OC(N)=C(C#N)C21C(=O)c2ccccc2C1=O | 96.4% (inactive)
38 | COc1ccc(-c2nn(-c3cccc(Cl)c3)cc2C2CC(c3ccccc3)=NN2C(C)=O)cc1 (stereo not given) | 80.9% (inactive)
39 | COc1ccc(Cl)cc1NC(N)=S | 101% (inactive)
40 | O=C(Cn1c(C(=O)c2ccccc2)nc2ccccc21)c1ccc(F)cc1 | 35.1% (inactive)

Source: PubChem BioAssay (NCI)
